About 17,000 (5.5%) of roughly 310,000 compounds were called active. Roughly 11% stayed inconclusive and do not appear here. The sample holds actives, similar compounds and a random draw of the others, so the mix is not that of the screen. The call rests on the fitted dose curve; in most records, active means well fitted inhibition curve with a large enough effect; inconclusive means small, poorly fitted or top-dose-only effect, or effect the other way; inactive means no such curve, though single readings can be large or run the other way.
Each compound was assayed against Nuclear receptor ROR-gamma (Mus musculus) (UniProt P51450) (assay: qHTS for inhibitors of ROR gamma transcriptional activity). Details: Drosophila S2 Gal4-RORgamma UAS-luciferase reporter, 20 h; series mostly up to 53.6 µM; activity change, negative = inhibition: at the top concentration.
Sequence of Nuclear receptor ROR-gamma (Mus musculus) (P51450 whole entry, looked up, the tested form may be a part): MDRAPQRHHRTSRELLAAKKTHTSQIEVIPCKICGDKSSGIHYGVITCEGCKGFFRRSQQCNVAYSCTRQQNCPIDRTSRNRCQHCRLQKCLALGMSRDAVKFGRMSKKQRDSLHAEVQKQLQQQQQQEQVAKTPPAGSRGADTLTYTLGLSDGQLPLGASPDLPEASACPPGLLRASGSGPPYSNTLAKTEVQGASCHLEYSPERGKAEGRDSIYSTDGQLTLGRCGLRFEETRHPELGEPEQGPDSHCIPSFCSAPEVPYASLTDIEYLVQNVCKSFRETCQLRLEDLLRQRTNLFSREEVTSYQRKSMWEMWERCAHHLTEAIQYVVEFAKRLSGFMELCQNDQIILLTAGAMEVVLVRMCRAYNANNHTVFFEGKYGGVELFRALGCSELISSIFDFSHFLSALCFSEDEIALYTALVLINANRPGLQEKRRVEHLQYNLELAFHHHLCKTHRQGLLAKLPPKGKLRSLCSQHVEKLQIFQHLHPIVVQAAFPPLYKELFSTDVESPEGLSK
In short: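 Stable Schneider cell line, Gal4 DNA-binding domain fused to ROR gamma, UAS-luciferase. Cmpd 1 hr RT → CuSO4 700 uM final → 20 hr RT → luciferase reagent 10 min → luminescence.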
In the case of `Cc1cccnc1CCNC(=O)C1CCC(=O)N(Cc2cccc(F)c2)C1` (centres undefined), the “activity change, negative = inhibition” value is reported as 0.715% (inactive). In the case of `Cc1cc(/C=C2\SC(=O)N(C)C2=O)c(C)n1-c1cccc(C(=O)O)c1`, the “activity change, negative = inhibition” value is reported as 20.7% (inactive). For `COc1ccc(N2C(=O)CC(Sc3n[nH]c(-c4ccc(C)cc4)n3)C2=O)cc1` (centres undefined), the Potency was 20 µM (active). For `CCOCCCN1C(=O)C2C(C(=O)Nc3ccc(OCC)cc3)C3C=CC2(O3)C1C(=O)NC1CCCCC1` (centres undefined), the “activity change, negative = inhibition” value was -4.56% (inactive). In the case of `COc1ccc(CNC(=O)C2CCN(C(=O)c3ccco3)CC2)cc1`, the “activity change, negative = inhibition” value is reported as -27.8% (inactive). For `CCOc1ccccc1NC(=O)CCc1nnc2ccc(NCc3ccco3)nn12`, the “activity change, negative = inhibition” value was 0.872% (inactive). With `COc1ccc(N2CCN(CCNC(=O)Nc3cc(Cl)ccc3Cl)CC2)cc1` the “activity change, negative = inhibition” value was -9.76% (inactive). For `Cc1ccc2nc3c(cc(C(=O)NCCc4ccccc4)c(=N)n3CC3CCCO3)c(=O)n2c1` (centres undefined), the “activity change, negative = inhibition” value was 20.8% (inactive). With `O=C(CN1CCN(C(=O)C2CCCO2)CC1)Nc1c(Cl)cccc1Cl` (centres undefined) the “activity change, negative = inhibition” value was 6% (inactive). With `CCOc1ccc(NC(=S)N2CCCCCC2)cc1` the Potency was 7.08 µM (active). With `Cc1cc(C)nc(N/N=C/c2ccncc2)n1` the “activity change, negative = inhibition” value was -20.5% (inactive). `C=CC(COCc1ccccc1)N(Cc1ccccc1)S(=O)(=O)c1ccccc1Br` (centres undefined) was tested, and the Potency was 7.94 µM (active). For `O=C(CCCCCNC(=O)c1ccccc1)N/N=C/c1ccccc1`, the “activity change, negative = inhibition” value was 25.7% (inactive). For `CN(c1ccc(OCC(=O)O)cc1)S(=O)(=O)c1ccc2ccccc2c1`, the “activity change, negative = inhibition” value was -8.22% (inactive). `CCc1ccc(CNC(=O)C2CCCN(c3nc4ccccc4o3)C2)cc1` (centres undefined) was tested, and the “activity change, negative = inhibition” value was 24.5% (inactive). `Cc1ccc(N(Cc2cc(=O)[nH]c3ccccc23)C(=O)CCl)cc1` was tested, and the Potency was 15.8 µM (active). `O=C(NCCCc1ccccc1)C1CCC(=O)N(CCc2ccc(Cl)cc2)C1` (centres undefined) was tested, and the “activity change, negative = inhibition” value was 39.6% (inactive). In the case of `O=C(NC(=S)NC1CCSC1=O)c1ccccc1F` (centres undefined), the “activity change, negative = inhibition” value is reported as -29.6% (inactive). With `Cc1ccc(C(=O)N/C(=C\c2cn(S(=O)(=O)N(C)C)c3ccccc23)C(=O)N2CCCC2)cc1` the “activity change, negative = inhibition” value was 12.2% (inactive). In the case of `C/C(=N\NC(N)=S)c1ccncc1`, the “activity change, negative = inhibition” value is reported as -38.1% (inactive). In the case of `CC1CCCCN1C(=S)NCc1ccccc1` (centres undefined), the “activity change, negative = inhibition” value is reported as -121% (inactive). With `CCOC(=O)C1=C(c2ccccc2)NC(=O)NC1c1cc(OCC)c(O)c([N+](=O)[O-])c1` (centres undefined) the “activity change, negative = inhibition” value was 35% (inactive). In the case of `CC1=C(C(N)=O)C(c2ccc(Br)cc2)n2ncnc2N1` (centres undefined), the “activity change, negative = inhibition” value is reported as -6.5% (inactive). With `O=C(N/N=C/c1ccccc1O)C1CCCC1` the Potency was 0.158 µM (active). With `Cc1ccc(C2NC(=S)NC3=C2N2CCC3CC2)cc1` (centres undefined) the Potency was 11.2 µM (active). With `Cc1cc(F)ccc1NC(=S)NCCc1ccccc1` the Potency was 5.62 µM (active). For `Oc1ccccc1/C=N/n1c(-c2cccs2)n[nH]c1=S`, the Potency was 10 µM (active). In the case of `CC1CCC(NC(=O)CN(C)S(=O)(=O)c2ccc3c(c2)c(=O)n(C)c(=O)n3C)CC1` (centres undefined), the “activity change, negative = inhibition” value is reported as -4.79% (inactive). In the case of `COc1ccc(-c2noc(-c3cccc(OC)c3OC)n2)cc1OC`, the “activity change, negative = inhibition” value is reported as 16.6% (inactive). With `COc1cccc(C(=O)Nc2nnc(S(=O)(=O)N(C)c3ccccc3)s2)c1` the “activity change, negative = inhibition” value was -1.13% (inactive). With `CNC(=S)N/N=C/c1ccc(OCc2ccccc2)c(Br)c1` the Potency was 1.26 µM (active). For `Cc1ccc(NC(=O)NC(=O)c2ccccc2)cc1F`, the activity change, negative = inhibition was 8.25% [at 1.91 µM] (inactive). For `Cc1ccccc1NC(=O)c1cc(S(=O)(=O)Nc2cccc(C(=O)O)c2)ccc1Cl`, the “activity change, negative = inhibition” value was 13.3% (inactive). With `CCn1c(C)cc(=O)cc1-c1ccc(Cl)cc1` the “activity change, negative = inhibition” value was 0.704% (inactive). For `O=C(CSCc1ccccc1)N1CCc2ccccc21`, the “activity change, negative = inhibition” value was 0.446% (inactive). In the case of `CC(C)(C)c1cc[n+](-c2[nH]c(=O)sc2/C=N/N=C(\[O-])c2ccccc2)cc1`, the “activity change, negative = inhibition” value is reported as -9.35% (inactive). With `Cc1cccc(N2CCN(c3ccc(NC(=O)/C=C\C(=O)O)cc3)CC2)c1` the “activity change, negative = inhibition” value was 8.37% (inactive). In the case of `CN(C)C(=O)CCC(=O)N1CCCCC1C(=O)Nc1ccc(Oc2ccccc2F)cc1` (centres undefined), the “activity change, negative = inhibition” value is reported as 21.8% (inactive). In the case of `COCCCn1c(Cc2csc(Nc3cccc(Cl)c3)n2)nnc1SCC(=O)OC1CCCCC1`, the Potency is reported as 11.2 µM (active). In the case of `COc1ccc(C2c3[nH]c4ccccc4c3CCN2CCCn2cccn2)cc1C` (centres undefined), the “activity change, negative = inhibition” value is reported as -4.28% (inactive). `COc1ccc(COC(=O)N/N=C(\C)CC(=O)Nc2ccc(Cl)cc2)cc1` was tested, and the activity change, negative = inhibition was 5.64% [at 10 µM] (inactive). With `Cc1ccc(NS(=O)(=O)c2ccc(-c3coc(C)n3)cc2)c(C)c1` the “activity change, negative = inhibition” value was 22.6% (inactive). For `O=C(CCCc1ccccc1)NCc1ccccc1`, the “activity change, negative = inhibition” value was 16.2% (inactive). For `CCCn1nnnc1NC(=O)COc1ccc(Cl)cc1C`, the Potency was 0.891 µM (active). `CC(C)(C)NC(=O)C(=O)NN=C1CCCCCCC1` was tested, and the “activity change, negative = inhibition” value was -6.76% (inactive). `NC(=O)C1CCN(C(=O)c2ccc3c(=O)n(Cc4cccc(Br)c4)c(=S)[nH]c3c2)CC1` was tested, and the “activity change, negative = inhibition” value was 5.31% (inactive). In the case of `COc1ccc(CCNC(=O)c2ccccc2OCc2ccccc2)cc1`, the “activity change, negative = inhibition” value is reported as 23% (inactive). With `COc1ccc(C/C(C)=N/NC(=O)c2ccncc2)cc1` the “activity change, negative = inhibition” value was -26.7% (inactive). For `CSCCC(Nc1nc2ccccc2s1)C(=O)O` (centres undefined), the “activity change, negative = inhibition” value was -22.4% (inactive). With `O=C(COC(=O)/C=C/c1cccs1)NC1CCCCC1` the “activity change, negative = inhibition” value was 21.6% (inactive). `O=C1CSc2ccc(S(=O)(=O)NCc3ccccc3)cc2N1` was tested, and the “activity change, negative = inhibition” value was 33.7% (inactive). For `COc1ccc2[nH]c3nc(SCC(=O)NC4CC4)nnc3c2c1`, the “activity change, negative = inhibition” value was -8.92% (inactive). In the case of `C[C@@H](NC(=O)[C@@H]1Cc2ccccc2CN1)C(=O)NC1CCCC1`, the “activity change, negative = inhibition” value is reported as 5.75% (inactive). In the case of `CCOc1ccc(OCCSc2nc3ccccc3n2CC(=O)O)cc1`, the “activity change, negative = inhibition” value is reported as -12.8% (inactive).
Further: nearly all actives have a fitted effect of over 60% in size.
On the % scale 0 is the no-effect control and ±100 the full control effect; potency means the concentration at half of the fitted maximal effect.
